Measurements published in PubChem BioAssay (NCI).
This is part of a sample that, as a whole, favours compounds with a hit. Of some 83,000 tested, about 20% had one in any assay.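 Treatment: one concentration, 48 hours, 96-well format. Scoring: percent growth, with anything below 10 considered active.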 Calls of active or inactive are those of the source.

Legend:
Assay in all cases: NCI-60 one-dose screen, 48 h (100 = growth as untreated, 0 = no growth, -100 = all killed)
Conditions in all cases: 10 µM
[1] = system: NCI-H23 lung
[2] = system: NCI-H226 lung
[3] = system: NCI-H460 lung
[4] = system: HOP-92 NSCLC
[5] = system: A549/ATCC NSCLC
[6] = system: 786-0 renal
[7] = system: NCI-H522 lung
[8] = system: COLO 205 colon

Measured: growth

CC(=O)O[C@@]12CO[C@@H]1C[C@H](O)[C@@]1(C)C(=O)[C@H](O)C3=C(C)[C@@H](OC(=O)[C@H](O)[C@@H](NC(=O)OC(C)(C)C)c4ccccc4)C[C@@](O)([C@@H](OC(=O)c4ccccc4)C12)C3(C)C (stereo not given in full)
inactive: [1] 31.8% | [2] 61.5% | [3] 12.1% | [4] 56.3% | [5] 38.8% | [6] 54%

O=C1NC(=O)c2c(CCCSc3nc4ccccc4c(=O)n3CCc3ccccc3)cccc21
inactive: [1] 76.7% | [2] 82.9% | [3] 83.8% | [4] 94.5% | [7] 89.3% | [5] 89.4% | [6] 78.6% | [8] 118%

C#C[C@]1(O)CCC2C3CCc4cc(OC5CCCC5)ccc4C3CC[C@@]21C (stereo not given in full)
inactive: [1] 76.6% | [2] 91.6% | [3] 49.8% | [4] 99.6% | [5] 65.9% | [6] 73.5% | [8] 49.3%

Cc1nc2n(c(=O)c1CCN1CCC(c3noc4cc(F)ccc34)CC1)CCC[C@@H]2O
inactive: [1] 92.1% | [2] 99.6% | [3] 105% | [4] 97.9% | [5] 99.3% | [6] 107% | [8] 96.7%

N#Cc1c(-c2ccc(Cl)cc2)n(O)c2ccccc12
inactive: [2] 75.7% | [7] 10.7% | [5] 26.9% | [8] 115%
active: [1] -13.5% | [3] 9.12% | [4] -8.45% | [6] 8.19%

O=C1CCn2c1c(O)c1ccccc1c2=O
inactive: [1] 99.5% | [2] 101% | [3] 105% | [4] 95.4% | [7] 112% | [5] 100% | [6] 105% | [8] 123%

COc1ccc(-c2nn(-c3cccc(Cl)c3)cc2-c2cc(-c3ccccc3)[nH]c(=O)c2C#N)cc1
inactive: [1] 26.6% | [2] 24% | [3] 31.6% | [7] 44% | [5] 39.7% | [8] 60.7%
active: [4] -28% | [6] 6.65%

COc1ccc(-c2nn(-c3cccc(Cl)c3)cc2-c2cc(-c3ccccc3)nc(N)n2)cc1
inactive: [1] 42.2% | [2] 69.3% | [3] 31.6% | [4] 69.2% | [7] 45.8% | [5] 61.1% | [6] 60.1% | [8] 35.8%

COc1cc2c3c(n([C@H]4CCOC4)c(=O)c2cc1OC)-c1cc2c(cc1C3=O)OCO2
inactive: [1] 17.4% | [2] 20.8% | [7] 15.8% | [5] 32.5% | [6] 10.6% | [8] 35.8%
active: [3] 3.66%

COc1cc2c3c(n([C@@H]4CCOC4)c(=O)c2cc1OC)-c1cc2c(cc1C3=O)OCO2
active: [3] 4.11% | [6] 7.24%
inactive: [1] 22.8% | [2] 24.2% | [7] 17.5% | [5] 30.4% | [8] 38.8%

C[C@H]1[C@H](OC(=O)CCC(=O)O)O[C@@H]2O[C@]3(C)CC[C@H]4[C@H](C)CC[C@@H]1[C@@]24OO3
active: [8] -5.69%
inactive: [1] 19.9% | [2] 59.5% | [3] 25.5% | [4] 41.6% | [5] 42% | [6] 33.5%

CN1CCN(c2cc3c(cc2F)c(=O)c(C(=O)O)cn3-c2ccc(F)cc2)CC1
inactive: [1] 95.8% | [2] 100% | [3] 98.5% | [4] 118% | [5] 102% | [6] 97.6% | [8] 107%

CCOC(=O)c1sc2ncnc(Nc3ccc(NC(=O)Nc4ccc(Cl)cc4)cc3)c2c1C
inactive: [1] 52.2% | [2] 87.3% | [3] 41.1% | [7] 54.1% | [5] 54.5% | [6] 52.3% | [8] 53%

CO[C@H]1CC(O[C@@H]2/C(C)=C/C[C@@H]3C[C@@H](C[C@]4(C=C[C@H](C)[C@@H](C5CCCCC5)O4)O3)OC(=O)[C@@H]3C=C(C)[C@@H](O)[C@H]4OC/C(=C\C=C\[C@@H]2C)[C@]43O)O[C@@H](C)C1O[C@H]1C[C@H](OC)[C@@H](O)[C@H](C)O1 (stereo not given in full)
active: [1] -63.7% | [2] -85.8% | [3] -86.7% | [4] -82.9% | [5] -79.7% | [6] -80.3% | [8] -64.7%

COc1cc2c3c(n(C4CCNCC4)c(=O)c2cc1OC)-c1cc2c(cc1C3=O)OCO2
active: [1] -59.4% | [2] -43.8% | [3] -66.2% | [7] -44.3% | [5] -53.7% | [6] -60%

COc1ccc(CCN2CCC(Nc3nc4ccccc4n3Cc3ccc(F)cc3)CC2)cc1
active: [3] 1.57% | [4] -20.1% | [6] -96.5% | [8] -65.7%
inactive: [1] 47.1% | [2] 60% | [5] 28.7%

CC(CN(C)C)Oc1ccc(OC(C)CN(C)C)c2c1C(=O)c1ccccc1C2=O (stereo not given)
active: [8] 3.02%
inactive: [1] 41.6% | [2] 44.5% | [3] 17.2% | [7] 41.1% | [5] 22.5% | [6] 51%

O=C(CCCCNC(=O)c1nc(-c2ccccc2)n(-c2ccccc2)n1)NO
inactive: [1] 87% | [2] 83.9% | [3] 78.1% | [7] 27.7% | [5] 84.2% | [6] 92% | [8] 84.9%

CCn1cc(CNc2ccc(C(=O)Nc3ccc4ccccc4c3)cc2)c(C)n1
inactive: [1] 52.9% | [2] 51% | [3] 62.9% | [7] 74.7% | [5] 63.4% | [6] 75.3% | [8] 69.2%

COCCn1cc(-c2nc(-c3cccnc3)cs2)c2cc(F)ccc21
inactive: [1] 94% | [2] 91.5% | [3] 92.7% | [7] 70.6% | [5] 90.1% | [6] 90.8% | [8] 104%

CCc1c2c(nc3ccc(OC(=O)N4CCC(N5CCCCC5)CC4)cc13)-c1cc3c(c(=O)n1C2)COC(=O)[C@]3(O)CC
active: [1] 5.19% | [2] 7.44% | [3] 5.87% | [6] -47.7%
inactive: [4] 72.3% | [5] 39.6% | [8] 58.1%

Cc1cc(CC(C)CC(C)(C)C)n(O)c(=O)c1 (stereo not given) (tested in a mixture with another compound)
active: [3] 3.41%
inactive: [1] 14.6% | [2] 14.1% | [4] 73.6% | [5] 20.2% | [6] 29% | [8] 95.5%

COc1cc(C(=O)/C=C/c2c[nH]c3ccccc23)cc(OC)c1OC
active: [3] 8.04% | [7] -27% | [8] -65.1%
inactive: [1] 16.1% | [2] 55.6% | [5] 17.7% | [6] 12.2%

Nc1ccccc1NC(=O)c1ccc(CCCC(=O)Nc2ccc(C3CC3N)cc2)cc1 (stereo not given)
inactive: [1] 37.2% | [2] 27.5% | [3] 40.4% | [5] 34.8% | [6] 38.8%
active: [7] -34.4% | [8] -5.7%

Cc1c2c[n+](C(C)C)ccc2c(C)c2c1[nH]c1ccccc12
active: [1] 6.42% | [3] 4.39% | [7] 2.71% | [8] -6.61%
inactive: [2] 27.4% | [5] 20.4% | [6] 27.7%

CCCc1nc(C(C)(C)O)c(C(=O)O)n1Cc1ccc(-c2ccccc2-c2nn[nH]n2)cc1
inactive: [1] 103% | [2] 103% | [3] 105% | [4] 91.7% | [5] 99% | [6] 104% | [8] 111%

CCCCCOC(=O)Nc1nc(=O)n(C2O[C@H](C)[C@@H](O)[C@H]2O)cc1F (stereo not given in full)
inactive: [1] 95.3% | [2] 97.7% | [3] 102% | [4] 92.4% | [5] 98% | [6] 106% | [8] 106%

CCOC(=O)CSc1nc(-c2cc(OC)ccc2OC)cc(-c2ccc(OC)cc2)c1C#N
inactive: [1] 87% | [2] 86.4% | [3] 66.6% | [7] 55.8% | [5] 61.6% | [6] 71.9% | [8] 101%

Cc1ccc(NC(=S)NNC(=S)Nc2ccc(C)cc2)cc1
inactive: [1] 72.8% | [2] 94.7% | [3] 89.4% | [7] 32.7% | [5] 67% | [6] 58.9%

Clc1ccc2c(c1)C(N1CCNCC1)=Nc1ccccc1O2
inactive: [1] 64.4% | [2] 83.3% | [3] 68.1% | [5] 65% | [6] 56.1%
active: [4] 7.39% | [8] -65.9%

CCc1cc(Cl)c(OC)c(C(=O)NCC2CCCN2CC)c1O (stereo not given)
inactive: [1] 85.5% | [2] 94.7% | [3] 104% | [4] 65.8% | [5] 95.6% | [6] 97.8% | [8] 103%

O=C1c2ccccc2-c2c1c1cccnc1c(=O)n2C[C@H](O)CO
inactive: [1] 56.6% | [2] 78.8% | [3] 14.6% | [7] 44.4% | [5] 31.9% | [6] 55.2% | [8] 53.9%

Nc1nc(Cl)nc2c1ncn2C1O[C@H](CO)[C@@H](O)[C@@H]1F (stereo not given in full)
inactive: [4] 38.4% | [5] 23.4% | [8] 37.6%
active: [1] -9.12% | [2] 2.75% | [3] 3.27% | [6] -34.1%

COc1cc2c3c(n(C4CCN(C)CC4)c(=O)c2cc1OC)-c1cc2c(cc1C3=O)OCO2
inactive: [1] 52.4% | [2] 60.8% | [3] 19.8% | [5] 55% | [6] 55.4% | [8] 59.5%
active: [7] 8.85%
